This is a sample that favours compounds with a hit; in the whole collection about 4.1% have one here.
HIV Env fusion = inhibitors of HIV-1 Env-driven cell-cell fusion, primary screen, HeLa-JRFL effector, CEM21 target cells, luciferase; inhibition, % at 12.3 µM; 360,000 compounds, 1.1% hits;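 active means mean replicate inhibition score of at least 50 and every replicate individually at or above 50; inconclusive means only one of the two criteria met; inactive means mean below 50 and not all replicates reaching 50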;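 further: 0% = plate neutral controls and 100% = maraviroc near 300 nM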
PglD inh = C. jejuni PglD acetyltransferase inhibitors, primary screen, biochemical, DTNB colorimetric, single point. AID 602405, 2012. UDP-N-acetylbacillosamine N-acetyltransferase PglD (Campylobacter jejuni). 360,000 compounds, 0.098% hits. inhibition, % at 12.5 µM. purified PglD enzyme, DTNB colorimetric CoA detection; in the data active means inhibition above about 16%, passing the limit was not always enough; inconclusive means no clear call, values can overlap the other calls
ALR inh = inhibitors of human ALR sulfhydryl oxidase, primary screen, biochemical, H2O2 detection, HRP-luminol luminescence, single point; FAD-linked sulfhydryl oxidase ALR (Homo sapiens), P55789; purified ALR, DTT oxidation; inhibition, % (no concentration beside the values); 290,000 compounds, 3.8% hits; AID 485317, 2010;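 active means mean replicate inhibition above about 79%, with every replicate also reaching it, limit read from the data; inconclusive means only one of the two criteria met; inactive means mean below limit and not every replicate reaching it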
NSD2 inh = NSD2 histone methyltransferase inhibitors, primary screen, biochemical, AlphaScreen, single concentration, set 2 | NSD2 peptide methylation, 120 min | 310,000 compounds, 0.54% hits | Histone-lysine N-methyltransferase NSD2 (Homo sapiens), O96028 | inhibition, % at 12.5 µM; in the data active means inhibition above about 50%
Target sequence (O96028 whole entry, looked up): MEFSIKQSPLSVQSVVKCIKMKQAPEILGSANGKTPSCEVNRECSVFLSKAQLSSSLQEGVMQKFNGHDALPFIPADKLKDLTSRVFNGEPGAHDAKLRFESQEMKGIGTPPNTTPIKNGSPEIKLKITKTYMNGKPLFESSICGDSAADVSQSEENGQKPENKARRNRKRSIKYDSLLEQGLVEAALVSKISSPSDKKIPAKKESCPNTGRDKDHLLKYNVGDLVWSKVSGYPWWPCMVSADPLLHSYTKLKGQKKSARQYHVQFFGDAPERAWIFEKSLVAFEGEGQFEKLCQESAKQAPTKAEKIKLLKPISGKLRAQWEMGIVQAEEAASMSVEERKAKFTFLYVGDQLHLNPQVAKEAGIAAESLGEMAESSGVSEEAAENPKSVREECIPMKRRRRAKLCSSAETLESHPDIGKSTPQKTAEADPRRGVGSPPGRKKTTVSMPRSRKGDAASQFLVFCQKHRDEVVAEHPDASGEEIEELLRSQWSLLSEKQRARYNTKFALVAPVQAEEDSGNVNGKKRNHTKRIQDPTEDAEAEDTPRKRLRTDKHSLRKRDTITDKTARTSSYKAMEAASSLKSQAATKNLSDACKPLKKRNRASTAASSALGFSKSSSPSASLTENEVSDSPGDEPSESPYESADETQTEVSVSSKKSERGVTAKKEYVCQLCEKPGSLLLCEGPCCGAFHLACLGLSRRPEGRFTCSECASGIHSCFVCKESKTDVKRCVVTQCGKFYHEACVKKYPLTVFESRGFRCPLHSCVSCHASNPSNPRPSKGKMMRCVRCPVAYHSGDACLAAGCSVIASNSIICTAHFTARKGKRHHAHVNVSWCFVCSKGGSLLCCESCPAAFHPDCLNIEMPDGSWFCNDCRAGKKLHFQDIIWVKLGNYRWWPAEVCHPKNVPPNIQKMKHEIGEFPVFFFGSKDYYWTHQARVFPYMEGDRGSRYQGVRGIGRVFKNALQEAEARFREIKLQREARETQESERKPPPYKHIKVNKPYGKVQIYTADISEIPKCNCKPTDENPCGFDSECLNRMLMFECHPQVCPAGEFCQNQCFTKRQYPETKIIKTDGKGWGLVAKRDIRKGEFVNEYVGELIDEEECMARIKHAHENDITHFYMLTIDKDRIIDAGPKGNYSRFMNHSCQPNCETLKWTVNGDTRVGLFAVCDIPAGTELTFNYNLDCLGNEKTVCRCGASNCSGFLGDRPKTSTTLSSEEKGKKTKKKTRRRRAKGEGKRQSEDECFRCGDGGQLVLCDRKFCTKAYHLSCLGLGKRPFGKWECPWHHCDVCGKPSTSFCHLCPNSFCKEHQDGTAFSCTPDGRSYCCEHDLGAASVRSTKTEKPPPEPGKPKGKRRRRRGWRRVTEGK
CFTR F508del cor = F508del CFTR correction, initial screen, CFBE line, single point; CFBE cells, YFP halide quenching; stimulated with forskolin plus potentiator P3; % fluorescence drop versus neutral controls; activity (quench increase), % at 7.58 µM; 350,000 compounds, 0.36% hits; AID 720511, 2013;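 active means mean added fluorescence quench of at least 8% versus neutral control, with both replicates also reaching 8%; inconclusive means only one of the mean or replicate conditions met; inactive means mean below 8% and not both replicates reaching 8%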;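 further: cells transiently co-express mutant CFTR-F508del with the halide-sensitive YFP; corrector assay measuring rescue of mutant channel to the surface after 24 h compound exposure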
Casp6 inh = human caspase-6 inhibitors, primary screen, biochemical, VEID-R110 fluorescence, single point, set 2. purified caspase-6, Z-VEID-R110 cleavage fluorescence. inhibition, % at 12.5 µM. 350,000 compounds, 0.53% hits. AID 686996, 2013;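 active means mean inhibition across replicates at least about 35%, with every replicate also reaching that limit, limit read from the data; inconclusive means only one of the two criteria met; inactive means neither criterion met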;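 further: 0% = median of neutral control wells and 100% = no fluorescence left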
* = called active by the depositor; ? = inconclusive; / = not tested or not shown; [ ] = dose if it differs, or a comment.

SMILES	HIV Env fusion	PglD inh	ALR inh	NSD2 inh	CFTR F508del cor	Casp6 inh
CC1=CC(=C2C(=O)c3ccccc3C2=O)C=C(C)O1	-33	/	4	0	/	/
COc1ccc(NC(=O)CSc2nncs2)cc1S(=O)(=O)N1CCCCC1	8	1	-5	-4	1	1
COc1ccc(-c2n[nH]c(=S)n2Cc2ccco2)cc1	0	/	97*	2	/	/
O=C(Nc1ccn(Cc2ccccc2F)n1)c1ccc(COc2ccccc2Cl)cc1	60*	2	-8	0	/	/
COc1ccc(S(=O)(=O)Nc2ccc3c(c2)C(=O)N([C@@H](C)CO)C[C@H](C)[C@H](CN(C)C(=O)NC2CCCCC2)OCCCC[C@@H](C)O3)cc1	-61[16.7 µM]	0	/	/	-2	0
CCCc1cc(=O)[nH]c(SCC(=O)c2cc(C)n(C)c2C)n1	/	7	98*	3	/	/
O=C1SC(SCc2ccccc2Cl)=N/C1=C\c1ccc(C(=O)O)cc1	-6	/	101*	15	1	5
COc1ccccc1NC(=O)N[C@H]1C=C[C@H](CC(=O)NCc2ccc(Cl)c(Cl)c2)O[C@@H]1CO	7[16.7 µM]	3	/	/	-1	-1
COc1cccc(-c2ccc([C@H]3[C@H](CO)N4C(=O)CN(C(=O)C5CC5)C[C@@H]34)cc2)c1	/	/	/	/	0	2
CC=Cc1ccc2n(c1=O)C[C@H]1[C@H](CO)[C@@H](C(=O)NCC3CC3)N(C(=O)CC3CC3)[C@@H]21 (mixture of isomers)	/	-1	/	/	0	0
O=C(CSc1nc(=O)n2cc(Cl)ccc2n1)Nc1ccc2c(c1)OCO2	-33	/	68	4	0	34
Cc1ccc(-n2nnnc2SCC(=O)NC(C(=O)O)(c2ccccc2)c2ccccc2)cc1C	23	/	63	-4	13*	0
O=C(c1ccc2c(c1)OCO2)N(Cc1ccco1)C1(C(=O)NC2CCCCC2)CCCCC1	88*	-2	-14	/	/	/
COCC(=O)NC[C@H]1N[C@H](CO)[C@H]1c1ccc(C2=CCCC2)cc1	/	0	/	/	1	/
CCC(=O)N1C[C@@H](O)COC[C@H]2O[C@@H](CC(=O)NCc3cc(F)cc(F)c3)CC[C@@H]21	-7[16.7 µM]	5	/	/	-1	-1
CCOC(=O)/C(C#N)=C/Nc1ccccc1NS(=O)(=O)c1cccc(C(C)=O)c1	10	6	-8	0	-1	38*
Cc1ccc(S(=O)(=O)Nc2ccc3c(c2)C(=O)N([C@@H](C)CO)C[C@H](C)[C@H](CN(C)C)O3)cc1	/	0	/	/	0	-1
CC(C)(C)NC(=O)C(c1ccc(F)cc1)N(Cc1ccco1)C(=O)c1csnn1 (stereo unspecified)	4	1	-4	/	/	/
CCCCN=C1NN=C(c2ccc3c(c2)OCCO3)CS1	-20	/	34	1	2	-2
COc1ccc(NC(=O)c2ccc(Cl)c(S(=O)(=O)N3CCc4ccccc4C3)c2)cn1	92*	5	-32	0	/	1
CCn1c(SCC(=O)OCc2ccccc2)nnc1-c1ccco1	/	-1	-5	-1	2	57*
Cc1ccc(NC(=O)/C(=C\c2cccs2)NC(=O)c2ccccc2)cc1	-3	/	-1	0	/	/
Cc1ccc(-c2ccc(CCC(=O)O)n2-c2ccc(O)cc2)cc1	-1	-4	87*	11	/	/
C[C@@H]1CCCCO[C@H](CN(C)Cc2ccccc2)[C@@H](C)CN([C@@H](C)CO)C(=O)c2cc(NC(=O)c3ccncc3)ccc2O1	-3[16.7 µM]	0	/	/	0	0
CCOc1cccc(/C=N/Nc2nc(N3CCCC3)nc(N3CCCC3)n2)c1O	-6	5	-13	0	2	-3
SMILES	HIV Env fusion	PglD inh	ALR inh	NSD2 inh	CFTR F508del cor	Casp6 inh
OCCn1c(-c2ccc(F)cc2)csc1=Nc1ccccc1	-2	/	96*	14	/	/
Cc1nc2cc(NC(=O)c3ccco3)ccc2n1C	-8	-1	0	2	-2	0
CCn1c(CNC(=O)COc2ccc(C(C)C)cc2)nnc1SCC(=O)Nc1ccccc1F	/	-2	-1	3	/	53*
C[C@@H]1CN([C@@H](C)CO)C(=O)Cc2cc(NC(=O)CCCCCC(=O)Nc3ccccc3N)ccc2O[C@H]1CN(C)C	/	21*	/	/	1	-1
CC(=O)c1ccc(S(=O)(=O)N2CCN(C(=O)c3ccc(-n4cncn4)c([N+](=O)[O-])c3)CC2)cc1	-11	0	/	1	1	54*
Cc1ccc2[nH]c3c(=O)[nH]ncc3c2c1	66*	-2	-20	0	0	1
O=c1[nH]c(N/N=C/c2ccc(O)cc2)nc2ccccc12	-40	/	95*	3	/	8
COc1ccccc1CC(=O)Nc1ccccc1O	-8	-3	89*	-8	/	/
Cc1ccc(S(=O)(=O)Nc2ccc3c(c2)C(=O)N([C@H](C)CO)C[C@@H](C)[C@H](CN(C)Cc2ccc(C(F)(F)F)cc2)OCCCC[C@@H](C)O3)cc1	65*[16.7 µM]	-1	/	/	3	2
OCC1CCCN(Cc2ccc(-c3ccccc3)cc2)C1 (stereo unspecified)	-12	-1	99*	2	/	/
Nc1c(-c2ccccc2)c(CSc2nc3ccccc3[nH]2)nn1-c1cccc(Cl)c1	-3	/	91*	2	/	-1
O=C(Nc1nc2cc3c(cc2s1)OCO3)c1ccco1	-188	-3	/	-2	1	-2
CCN=C1SC(C(=O)Nc2cc(Cl)cc(Cl)c2)CC(=O)N1CC (stereo unspecified)	-14	0	-12	6	-2	-2
CCOC(=O)c1c(NC(=O)CSc2n[nH]c(-c3ccco3)n2)sc(C)c1C	-9	-1	1	5	/	/
CCN1CCN(CCn2c(=S)[nH]c3cc4c(cc3c2=O)OCO4)CC1	-181	4	92*	10	/	/
C[C@@H]1CN([C@H](C)CO)C(=O)c2cc(NC(=O)Nc3ccc4c(c3)OCO4)ccc2O[C@@H]1CN(C)S(=O)(=O)c1ccccc1	-11[16.7 µM]	-2	/	/	1	1
Cc1ccc(S(=O)(=O)N(C)C[C@H]2Oc3c(NS(=O)(=O)c4c(C)noc4C)cccc3C(=O)N([C@H](C)CO)C[C@H]2C)cc1	10[16.7 µM]	1	/	/	-1	/
Cc1ccccc1Nc1c(N)c(=O)oc2ccccc12	-40	-3	99*	9	/	/
COc1ccc(N(C(=O)c2ccco2)C(C(=O)NC2CCCC2)c2ccncc2)cc1 (stereo unspecified)	-8	-6	-5	34	0	/
Cc1ccccc1S(=O)(=O)NCC[C@@H]1CC[C@H](NS(=O)(=O)c2ccccc2C)[C@H](CO)O1	4[16.7 µM]	0	/	/	4	1
COc1ccccc1NC(=O)N(C)C[C@@H]1Oc2ncc(C#CC(C)C)cc2C(=O)N([C@@H](C)CO)C[C@H]1C	/	-4	/	/	2	-2
Cc1ccc(-n2c(=O)[nH]c3c(oc4ccccc43)c2=O)cc1	7	/	0	-4	0	0
